EWS-Fli inh: EWS/Fli transcriptional activity inhibition. A673 NR0B1-luciferase reporter, viability-normalised. inhibition, % at 12.6 µM. 350,000 compounds, 0.67% hits. AID 651661;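 active = mean inhibition of at least 50% after viability correction, with every replicate also passing that limit; inconclusive = mean reaches 50% but only one of two replicates passes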;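 note: firefly luciferase signal divided by Alamar Blue viability fluorescence both relative to DMSO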
LGR2 inh: blocks bursicon-induced cAMP signaling via Drosophila LGR2; HEK293 LGR2, CRE-luciferase, bursicon-stimulated, 4 h; inhibition, % at 9.99 µM; 380,000 compounds, 0.35% hits; AID 720647;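 active = drop in luminescence signal, shown as inhibition above about 50% in the replicate tests, limit read from the data, passing the limit was not always enough; inconclusive = probably only some replicates passing the limit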;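 note: agonist challenge used bursicon conditioned medium at about half maximal strength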
TWEAK Fn14 block: inhibitors of TWEAK-Fn14 interaction signaling; AID 1159606; TWEAK-stimulated Fn14 reporter cells, luciferase luminescence, 8 h; 360,000 compounds, 2% hits; inhibition, % at 10 µM; in the data active = inhibition above about 50%
EBV LMP1 NFkB: inhibitors of Epstein-Barr LMP1-induced NF-kappaB reporter | inhibition, % at 12.5 µM | 350,000 compounds, 0.69% hits | LMP1-induced NF-kappaB luciferase reporter cells, luminescence; in the data active = inhibition above about 41%; inconclusive = no clear call, values can overlap the other calls;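 note: 0% = neutral control wells and 100% = reference inhibitor control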
TROY signal inh: inhibitors of TROY-dependent NF-kB signaling | Q293 LMP1-TROYcd NF-kB luciferase reporter, 4 h | inhibition, % at 10 µM | 360,000 compounds, 0.98% hits | AID 1347056;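 active = compounds whose plate-normalised and pattern-corrected inhibition of the luciferase reporter signal at the single screening dose is 50% or more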
PAX8 reporter: lowers PAX8-driven luciferase in RMG-I cells; 360,000 compounds, 1.2% hits; inhibition, % at 12.6 µM; RMG-I TPO-luciferase reporter, SteadyGlo, 24 h;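 active = mean replicate inhibition at least 60% with every replicate also reaching 60%; inconclusive = only one of the two criteria is met; inactive = mean below 60% and not all replicates reaching 60%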;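 note: luciferase light reporting Pax8 driven TPO promoter activity; plate controls were median of neutral control wells for no effect and mitoxantrone controls for full effect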
The depositor's hits bear a star; ? = inconclusive; . = no result shown. Compounds with a hit are over-represented: about 3.2% of the library has one in this group of screens.

SMILES	EWS-Fli inh	LGR2 inh	TWEAK Fn14 block	EBV LMP1 NFkB	TROY signal inh	PAX8 reporter
Cc1onc(-c2ccccc2Cl)c1C(=O)NNC(=O)c1cccc(F)c1	0	8	76*	0	6	-1
CC(O)(c1ccc(F)c(F)c1)c1nc(-c2cnc3ccccc3c2)cs1 (stereo not drawn)	8	14	55*	.	30	-3
COc1ccc(CC(=O)Nc2nc(-c3ccncc3)cs2)cc1	3	27	8	10	-5	-9
COc1ccc2nc3cc(Cl)ccc3c(Nc3cc(C(C)C)c(O)cc3C)c2c1	4	10	63*	19	26	-7
Cc1cccc2sc(NNC(=O)c3cc(-c4cccs4)nc4ccccc34)nc12	15	.	88*	15	47	52
COCC#Cc1ccc2c(c1)O[C@H](CN(C)S(=O)(=O)c1ccc(F)cc1)[C@H](C)CN([C@@H](C)CO)S2(=O)=O	1	15	.	.	.	.
O=C(/C=C/c1cccc(Br)c1)c1ccc2c(c1)OCO2	.	-18	60*	7	-1	-64
CCN1CCN(Cc2ccc(NC(=O)c3cc(NC(=O)c4cnn(-c5ccccc5)c4N)cc(OC)c3)cc2C(F)(F)F)CC1	61*	-17	-73	5	-36	-2
C[C@@H]1CCCCO[C@@H](CN(C)C(=O)Nc2ccc(F)cc2)[C@@H](C)CN([C@@H](C)CO)C(=O)c2cc(NC(=O)NC3CCCCC3)ccc2O1	.	1	.	.	.	.
COc1cc(NC(=O)c2cccs2)c(C(=O)OCC(=O)c2cc(C)n(-c3ccc(F)cc3)c2C)cc1OC	5	38	90*	18	83*	12
CN=c1scc(-c2ccc(F)cc2)n1/N=C/c1ccc(O)c(O)c1	50	75*	88*	9	76*	66*
C[C@@H]1CN([C@@H](C)CO)C(=O)c2cc(NC(=O)CCN3CCOCC3)ccc2O[C@@H]1CN(C)Cc1ccccc1	1	-18	.	.	.	-15
O=C(C[C@H]1CC[C@@H](NS(=O)(=O)c2cccc(F)c2)[C@H](CO)O1)NCc1ccc2c(c1)OCO2	-5	3	.	.	.	8
CCC(C)n1c(-c2cccc(S(=O)(=O)N3CCOCC3)c2)n[nH]c1=S (stereo not drawn)	3	0	4	-6	-9	-11
Cc1ccc2nc(-c3ccco3)c(Cc3ccccc3)n2c1	-69	-21	3	.	-6	66*
CCNC(=O)C[C@@H]1CC[C@@H]2[C@@H](COc3ccc(NC(=O)Nc4cccc(OC)c4)cc3C(=O)N2C)O1	-2	13	.	.	.	-14
O=C(O)c1cccc(NC(=S)N/N=C/c2cccc(O)c2)c1	31	63*	2	19	-24	23
COc1ccc(/C=N/NC(=O)COc2ccccc2-c2ccccc2)cc1	.	-7	-37	74*	14	74*
CCN1[C@@H]2c3ccc(-c4cccc(C(=O)N(C)C)c4)c(=O)n3C[C@@H]2[C@@H](CO)[C@@H]1C(=O)OC	2	12	.	.	.	.
N/C(=N\OC(=O)/C=C/c1ccccc1Cl)c1ccccn1	42	73*	75*	2	68*	19
CO[C@@H]1CN(C)C(=O)c2cc(NS(=O)(=O)c3cn(C)cn3)ccc2OC[C@H](C)N(Cc2cccc(F)c2)C[C@H]1C	3	-1	.	.	.	-13
O=C(C[C@@H]1CC[C@H]2[C@@H](COC[C@@H](O)CN2S(=O)(=O)c2ccc(F)cc2)O1)N[C@@H]1CCN(Cc2ccccc2)C1	11	-12	.	.	.	21
Clc1ccc(CNc2ncccn2)cc1	2	9	72*	0	13	-1
O=C(O)CC(NC(=O)C1c2ccccc2Oc2ccccc21)c1ccc(OC2CCCC2)cc1 (stereo not drawn)	2	-14	-24	3	-1	121*
COc1ccc(OC)c(NC(=O)Nc2ccc(O)c3ccccc23)c1	-8	.	90*	1	45	46
SMILES	EWS-Fli inh	LGR2 inh	TWEAK Fn14 block	EBV LMP1 NFkB	TROY signal inh	PAX8 reporter
CC(=O)N1CC(=O)N2[C@H](CO)[C@@H](c3ccc(-c4ccc(C#N)cc4)cc3)[C@H]2C1	10	7	.	.	.	-3
CCCNC(=O)N1C[C@H](O)COC[C@@H]2O[C@@H](CC(=O)NCc3ccc(Cl)c(Cl)c3)CC[C@H]21	-6	12	.	.	.	-8
O=C1N(c2ccccc2)C[C@@H]2C[C@@H](c3cc4ccccc4o3)N3CCC[C@@]123	39	90*	84*	90*	48	98*
O=C(Cc1ccccc1)N[C@@H]1C=C[C@@H](CC(=O)N2CCCCC2)O[C@H]1CO	1	2	.	.	.	-16
COCCNc1ncnc2c1cnn2-c1ccc(Cl)cc1	.	.	54*	-20	-53	.
CC1OC(Nc2cccc3ccccc23)C(O)C(O)C1O (stereo not drawn)	.	.	92*	-1	28	.
O=C1C(Cl)=C(NCc2cccnc2)C(=O)c2ccccc21	58*	5	6	-8	-29	-15
C[C@@H]1CN([C@@H](C)CO)C(=O)Cc2cc(NC(=O)Cc3ccccc3)ccc2O[C@H]1CN(C)Cc1ccc(Oc2ccccc2)cc1	4	13	.	.	.	72*
C[C@H](CO)N1C[C@H](C)[C@H](CN(C)Cc2ccc(-c3ccccc3)cc2)Oc2ccc(NC(=O)Cc3ccccc3)cc2CC1=O	31	27	.	.	.	66*
Cc1ccc(-c2cn3cccc(C)c3n2)cc1	2	16	33	-4	-44	-69
O=C(Nc1cccc(/C=C/c2nc3ccccc3c(=O)[nH]2)c1)c1ccccc1Cl	-76	-42	72*	-26	38	-34
O=C(Nc1cccc(S(=O)(=O)N2CCCCCC2)c1)c1cc(=O)c2ccccc2o1	2	23	63*	5	20	16
COc1ccc(Br)cc1/C=C/C(=O)c1ccc(NC(C)=O)cc1	?	95*	84*	4	42	105*
COc1ccccc1C(=O)NNC(=O)c1cccc(O)c1	-9	39	39	8	-11	-38
CCOc1ccc(-n2c(SCc3cc(=O)oc4cc(C)ccc34)nnc2-c2cccnc2)cc1	10	-5	-9	9	-7	65*
O=C1C=C(Nc2ccccc2O)c2ccccc2C1=O	-2	-2	17	-4	2	.
C=C[C@H](COC(C)=O)N(Cc1ccc(OC(C)=O)c(OC)c1)S(=O)(=O)c1ccc(Br)cc1	-16	.	.	.	.	-5
COc1ccc(NC(=O)c2nc(S(=O)(=O)Cc3cccc(C)c3)ncc2Cl)c(OC)c1	.	-23	44	11	54*	45
CCC1CSC(Nc2ccc(C(=O)/C=C/c3cccc(C)c3)cc2)=N1 (stereo not drawn)	-10	.	52*	-2	-11	-24
CC(C)NC(=O)N1Cc2cc(C(=O)NCC(F)(F)F)nc(-c3cccc(-c4cc5ccccc5o4)c3)c2[C@H]1CCO	.	-17	.	.	.	85*
O=C(N/N=C/c1coc2ccccc2c1=O)c1cc(Br)c(O)c(Br)c1	.	9	21	-8	-9	-23

High-throughput results from PubChem BioAssay.
